# Changes are numbered by the printed parent chain.
# Experiments:
# Test in all cases: yeast three-hybrid, YBZ-1, SC-Leu-His + 0.5 mM 3-AT, 4 days
# Conditions in all cases: tags: N-Gal4 AD-HA kept; label: inside an RPR1-promoter hybrid RNA with tandem MS2 sites; ssRNA
# PUM1 PUF domain R2-QWW = PUM1 PUF domain R2-QWW (Homo sapiens, UniProt Q14671 828-1176, N899Q;Y900W;Q903W)
# Outline: (§1)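 The interaction score is the logarithmic change in variant frequency from input to selection. It uses log2, with a pseudocount of 1 for absent variants, and frequencies came from PCR-amplified, Illumina-sequenced repeat regions. The libraries were Pumilio-1 PUF domains randomized at the three base-contacting residues per repeat, co-expressed with matching RNA elements in strain YBZ-1 (LexA–MS2 coat fusion, HIS3 reporter). Plating lasted four days on SC-Leu (input) or SC-Leu-His + 0.5 mM 3-AT (selection).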
# PUM1 PUF domain R3-ARL = PUM1 PUF domain R3-ARL (Homo sapiens, UniProt Q14671 828-1176, C935A;Q939L)
# Outline: as §1
# PUM1 PUF domain R3-RNP = PUM1 PUF domain R3-RNP (Homo sapiens, UniProt Q14671 828-1176, C935R;R936N;Q939P)
# Outline: as §1
# PUM1 PUF domain R5-FRQ = PUM1 PUF domain R5-FRQ (Homo sapiens, UniProt Q14671 828-1176, C1007F)
# Outline: as §1
# PUM1 PUF domain R5-RCI = PUM1 PUF domain R5-RCI (Homo sapiens, UniProt Q14671 828-1176, C1007R;R1008C;Q1011I)
# Outline: as §1
# PUM1 PUF domain R4-SMV = PUM1 PUF domain R4-SMV (Homo sapiens, UniProt Q14671 828-1176, N971S;H972M;Q975V)
# Chain of PUM1 PUF domain R4-SMV (Q14671 828-1176 N971S/H972M/Q975V): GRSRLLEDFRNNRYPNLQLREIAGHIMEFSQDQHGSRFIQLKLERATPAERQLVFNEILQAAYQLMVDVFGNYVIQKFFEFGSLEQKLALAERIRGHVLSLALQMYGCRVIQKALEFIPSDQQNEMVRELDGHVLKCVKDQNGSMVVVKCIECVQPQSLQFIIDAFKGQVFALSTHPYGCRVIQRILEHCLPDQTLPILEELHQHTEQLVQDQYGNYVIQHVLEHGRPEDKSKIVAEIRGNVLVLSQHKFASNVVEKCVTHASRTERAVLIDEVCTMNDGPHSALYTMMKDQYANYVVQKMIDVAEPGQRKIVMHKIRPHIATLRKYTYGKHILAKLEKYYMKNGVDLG
# Outline: as §1
# PUM1 PUF domain R3-GNE = PUM1 PUF domain R3-GNE (Homo sapiens, UniProt Q14671 828-1176, C935G;R936N;Q939E)
# Outline: as §1
# PUM1 PUF domain R3-IYS = PUM1 PUF domain R3-IYS (Homo sapiens, UniProt Q14671 828-1176, C935I;R936Y;Q939S)
# Outline: as §1
# PUM1 PUF domain R1-RKS = PUM1 PUF domain R1-RKS (Homo sapiens, UniProt Q14671 828-1176, S863R;R864K;Q867S)
# Outline: as §1
# PUM1 PUF domain R5-GWW = PUM1 PUF domain R5-GWW (Homo sapiens, UniProt Q14671 828-1176, C1007G;R1008W;Q1011W)
# Outline: as §1
# PUM1 PUF domain R5-GFY = PUM1 PUF domain R5-GFY (Homo sapiens, UniProt Q14671 828-1176, C1007G;R1008F;Q1011Y)
# Outline: as §1
# PUM1 PUF domain R8-CHR = PUM1 PUF domain R8-CHR (Homo sapiens, UniProt Q14671 828-1176, N1122C;Y1123H;Q1126R)
# Outline: as §1
# PUM1 PUF domain R4-QRG = PUM1 PUF domain R4-QRG (Homo sapiens, UniProt Q14671 828-1176, N971Q;H972R;Q975G)
# Outline: as §1
# PUM1 PUF domain R6-FYC = molecular target: T1, PUM1 PUF domain R6-FYC (Homo sapiens, UniProt Q14671 828-1176, N1043F;Q1047C)
# T1 sequence: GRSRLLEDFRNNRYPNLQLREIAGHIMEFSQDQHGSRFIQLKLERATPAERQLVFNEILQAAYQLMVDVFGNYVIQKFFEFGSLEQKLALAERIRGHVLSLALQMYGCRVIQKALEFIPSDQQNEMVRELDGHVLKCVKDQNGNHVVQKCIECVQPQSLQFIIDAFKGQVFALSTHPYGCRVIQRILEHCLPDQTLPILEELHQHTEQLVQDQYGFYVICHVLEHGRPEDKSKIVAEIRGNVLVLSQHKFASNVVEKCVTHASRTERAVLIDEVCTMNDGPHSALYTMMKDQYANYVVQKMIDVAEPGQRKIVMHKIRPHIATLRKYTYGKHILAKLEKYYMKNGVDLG
# Outline: as §1
# PUM1 PUF domain R8-LYG = PUM1 PUF domain R8-LYG (Homo sapiens, UniProt Q14671 828-1176, N1122L;Q1126G)
# Outline: as §1
# PUM1 PUF domain R6-TFR = molecular target: T2, PUM1 PUF domain R6-TFR (Homo sapiens, UniProt Q14671 828-1176, N1043T;Y1044F;Q1047R)
# T2 sequence: T1 sequence with F216T, Y217F, C220R
# Outline: as §1
# PUM1 PUF domain R8-KKF = PUM1 PUF domain R8-KKF (Homo sapiens, UniProt Q14671 828-1176, N1122K;Y1123K;Q1126F)
# Outline: as §1
# PUM1 PUF domain R7-RSG = PUM1 PUF domain R7-RSG (Homo sapiens, UniProt Q14671 828-1176, S1079R;N1080S;E1083G)
# Outline: as §1
# PUM1 PUF domain R1-RQN = PUM1 PUF domain R1-RQN (Homo sapiens, UniProt Q14671 828-1176, S863R;R864Q;Q867N)
# Outline: as §1
# PUM1 PUF domain R1-RIT = PUM1 PUF domain R1-RIT (Homo sapiens, UniProt Q14671 828-1176, S863R;R864I;Q867T)
# Outline: as §1
sequence,measurement,setting,value
GGCUAGAACUAGUGGAUCCCCCGGCGCCCGGCGGCUCGAGCCCGGGUAAGUGUAAAGAGUCUGCAUGCCGCCGGGCGCCAUGCCUGCAGGUCGACUCUAGAAAACAUG,binding signal,PUM1 PUF domain R2-QWW,5.58 log2 enrichment (interaction score)
GGCUAGAACUAGUGGAUCCCCCGGCGCCCGGCGGCUCGAGCCCGGGUAAGUGUAAUUAGUCUGCAUGCCGCCGGGCGCCAUGCCUGCAGGUCGACUCUAGAAAACAUG,binding signal,PUM1 PUF domain R3-ARL,1.22 log2 enrichment (interaction score)
same,binding signal,PUM1 PUF domain R3-RNP,4.2 log2 enrichment (interaction score)
GGCUAGAACUAGUGGAUCCCCCGGCGCCCGGCGGCUCGAGCCCGGGUAAGUGUCAAUAGUCUGCAUGCCGCCGGGCGCCAUGCCUGCAGGUCGACUCUAGAAAACAUG,binding signal,PUM1 PUF domain R5-FRQ,2.71 log2 enrichment (interaction score)
same,binding signal,PUM1 PUF domain R5-RCI,2.64 log2 enrichment (interaction score)
GGCUAGAACUAGUGGAUCCCCCGGCGCCCGGCGGCUCGAGCCCGGGUAAGUGUACAUAGUCUGCAUGCCGCCGGGCGCCAUGCCUGCAGGUCGACUCUAGAAAACAUG,binding signal,PUM1 PUF domain R4-SMV,0.58 log2 enrichment (interaction score)
GGCUAGAACUAGUGGAUCCCCCGGCGCCCGGCGGCUCGAGCCCGGGUAAGUGUAAGUAGUCUGCAUGCCGCCGGGCGCCAUGCCUGCAGGUCGACUCUAGAAAACAUG,binding signal,PUM1 PUF domain R3-GNE,2.22 log2 enrichment (interaction score)
same,binding signal,PUM1 PUF domain R3-IYS,4.72 log2 enrichment (interaction score)
GGCUAGAACUAGUGGAUCCCCCGGCGCCCGGCGGCUCGAGCCCGGGUAAGUGUAAAUUGUCUGCAUGCCGCCGGGCGCCAUGCCUGCAGGUCGACUCUAGAAAACAUG,binding signal,PUM1 PUF domain R1-RKS,4.69 log2 enrichment (interaction score)
GGCUAGAACUAGUGGAUCCCCCGGCGCCCGGCGGCUCGAGCCCGGGUAAGUGUUAAUAGUCUGCAUGCCGCCGGGCGCCAUGCCUGCAGGUCGACUCUAGAAAACAUG,binding signal,PUM1 PUF domain R5-GWW,6.66 log2 enrichment (interaction score)
same,binding signal,PUM1 PUF domain R5-GFY,2.65 log2 enrichment (interaction score)
GGCUAGAACUAGUGGAUCCCCCGGCGCCCGGCGGCUCGAGCCCGGGUAAGUGUAAAUAGUCUGCAUGCCGCCGGGCGCCAUGCCUGCAGGUCGACUCUAGAAAACAUG,binding signal,PUM1 PUF domain R3-ARL,3.6 log2 enrichment (interaction score)
same,binding signal,PUM1 PUF domain R8-CHR,2.18 log2 enrichment (interaction score)
same,binding signal,PUM1 PUF domain R4-SMV,3.8 log2 enrichment (interaction score)
same,binding signal,PUM1 PUF domain R4-QRG,3.75 log2 enrichment (interaction score)
same,binding signal,PUM1 PUF domain R6-FYC,3.33 log2 enrichment (interaction score)
same,binding signal,PUM1 PUF domain R8-LYG,0.62 log2 enrichment (interaction score)
same,binding signal,PUM1 PUF domain R5-GFY,3.55 log2 enrichment (interaction score)
same,binding signal,PUM1 PUF domain R6-TFR,5.59 log2 enrichment (interaction score)
GGCUAGAACUAGUGGAUCCCCCGGCGCCCGGCGGCUCGAGCCCGGGUAAGCGUAAAUAGUCUGCAUGCCGCCGGGCGCCAUGCCUGCAGGUCGACUCUAGAAAACAUG,binding signal,PUM1 PUF domain R8-KKF,3 log2 enrichment (interaction score)
same,binding signal,PUM1 PUF domain R8-CHR,4.19 log2 enrichment (interaction score)
same,binding signal,PUM1 PUF domain R8-LYG,2.57 log2 enrichment (interaction score)
GGCUAGAACUAGUGGAUCCCCCGGCGCCCGGCGGCUCGAGCCCGGGUAAGUGCAAAUAGUCUGCAUGCCGCCGGGCGCCAUGCCUGCAGGUCGACUCUAGAAAACAUG,binding signal,PUM1 PUF domain R6-TFR,5.38 log2 enrichment (interaction score)
GGCUAGAACUAGUGGAUCCCCCGGCGCCCGGCGGCUCGAGCCCGGGUAAGUGUAUAUAGUCUGCAUGCCGCCGGGCGCCAUGCCUGCAGGUCGACUCUAGAAAACAUG,binding signal,PUM1 PUF domain R4-SMV,2.15 log2 enrichment (interaction score)
GGCUAGAACUAGUGGAUCCCCCGGCGCCCGGCGGCUCGAGCCCGGGUAAGUUUAAAUAGUCUGCAUGCCGCCGGGCGCCAUGCCUGCAGGUCGACUCUAGAAAACAUG,binding signal,PUM1 PUF domain R7-RSG,2.86 log2 enrichment (interaction score)
GGCUAGAACUAGUGGAUCCCCCGGCGCCCGGCGGCUCGAGCCCGGGUAAGUCUAAAUAGUCUGCAUGCCGCCGGGCGCCAUGCCUGCAGGUCGACUCUAGAAAACAUG,binding signal,PUM1 PUF domain R7-RSG,0.33 log2 enrichment (interaction score)
GGCUAGAACUAGUGGAUCCCCCGGCGCCCGGCGGCUCGAGCCCGGGUAAGUGUAAAUCGUCUGCAUGCCGCCGGGCGCCAUGCCUGCAGGUCGACUCUAGAAAACAUG,binding signal,PUM1 PUF domain R1-RQN,4.56 log2 enrichment (interaction score)
same,binding signal,PUM1 PUF domain R1-RIT,5.29 log2 enrichment (interaction score)
